# High-throughput results as filed in PubChem.
# Pf gamet viab: late stage P. falciparum gametocyte viability inhibitors, primary screen, ATP luminescence, HTS | P. falciparum stage V gametocytes, 24 h | inhibition, % at 10.9 µM | 0.065% of 150,000 active;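 active = inhibition above the mean plus 3 SD of compounds within the control limits, set per campaign, cut at about 38% in these data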;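 also: 0% = DMSO wells and 100% = medium only without gametocytes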
# Mcl1-Noxa inh: Mcl-1/Noxa binding inhibitors, primary screen, biochemical, TR-FRET, 1536-well | Induced myeloid leukemia cell differentiation protein Mcl-1 (Homo sapiens), Q07820 | TR-FRET Mcl-1/Noxa peptide binding, 2 h | inhibition, % at 21.7 µM | 1.5% of 220,000 active | AID 1022, 2008;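 active = compounds that cut the protein-peptide binding signal by more than 50% relative to plate controls in a single-dose test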;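 also: His-tagged Mcl-1 with rhodamine Noxa BH3 peptide and terbium anti-His antibody; 0% = Mcl-1 plus Noxa peptide wells and 100% = peptide-only wells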
# Target sequence (Q07820 whole entry, looked up): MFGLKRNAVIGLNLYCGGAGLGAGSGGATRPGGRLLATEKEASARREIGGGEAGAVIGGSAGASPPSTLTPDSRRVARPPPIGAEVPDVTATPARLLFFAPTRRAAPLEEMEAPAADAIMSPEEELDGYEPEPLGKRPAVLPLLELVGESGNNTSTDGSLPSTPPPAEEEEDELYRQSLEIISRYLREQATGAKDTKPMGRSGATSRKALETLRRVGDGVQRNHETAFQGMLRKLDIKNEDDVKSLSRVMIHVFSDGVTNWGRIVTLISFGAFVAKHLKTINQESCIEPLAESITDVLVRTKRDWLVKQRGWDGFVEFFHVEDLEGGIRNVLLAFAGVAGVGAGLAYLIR
# Bim-Mcl-1: inhibitors of Bim peptide binding to Mcl-1, primary screen, biochemical, bead-based flow cytometry, multiplex | Induced myeloid leukemia cell differentiation protein Mcl-1 (Homo sapiens), Q07820 | Bim peptide-Mcl-1 binding | inhibition, % at 10 µM | 0.1% of 190,000 active | AID 1009, 2008; in the data active = inhibition above about 40%;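 also: 0% = no compound tracer wells and 100% = peptide blocker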
# Hck-Nef inh: inhibitors of Nef-activated human Hck kinase, primary screen, biochemical, Z-Lyte FRET, 384-well, Hck-YEEI. inhibition, % at 20 µM. Recombinant Hck-YEEI plus Nef, Z-Lyte FRET kinase assay. Tyrosine-protein kinase HCK (Homo sapiens), P08631. AID 463187, 2010. 0.68% of 220,000 active;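 active = Hck-Nef kinase inhibition above about 50%, limit read from the data; inactive = inhibition below that limit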;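 also: 0% = DMSO with Hck plus Nef and 100% = Hck alone without Nef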
# 14-3-3 Bad PPI: inhibitors of 14-3-3 zeta/Bad binding, primary screen, biochemical, TR-FRET, bovine 14-3-3 zeta | 0.71% of 220,000 active | TR-FRET 14-3-3zeta/Dy647-pBad peptide displacement, 1 h | AID 781, 2007 | inhibition, % at 21.7 µM | 14-3-3 protein zeta/delta (Bos taurus), P63103;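 active = inhibition above about 70%, limit read from the data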;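 also: 0% = full 14-3-3 plus peptide FRET controls and 100% = background without 14-3-3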
# Target sequence (P63103 whole entry, looked up): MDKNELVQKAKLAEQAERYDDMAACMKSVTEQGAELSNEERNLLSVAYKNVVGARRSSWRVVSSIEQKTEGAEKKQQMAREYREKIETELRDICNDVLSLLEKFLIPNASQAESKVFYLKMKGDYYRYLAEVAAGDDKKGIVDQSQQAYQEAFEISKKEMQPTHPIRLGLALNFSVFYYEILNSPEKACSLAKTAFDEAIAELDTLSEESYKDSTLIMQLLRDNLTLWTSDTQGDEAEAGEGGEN
# Mcl1-Bid inh: Mcl-1/Bid binding inhibitors, primary screen, biochemical, TR-FRET, 1536-well; Induced myeloid leukemia cell differentiation protein Mcl-1 (Homo sapiens), Q07820; TR-FRET Mcl-1/Bid-Dy647 peptide binding; inhibition, % at 21.7 µM; 0.97% of 220,000 active;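 active = compounds that cut the binding signal by more than half at the single screening dose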;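 also: His-tagged Mcl-1 with europium anti-His antibody binding Bid BH3 peptide; 0% = Mcl-1 plus peptide wells and 100% = peptide-only wells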
# An asterisk follows results filed as active; . = no result given; ! = not confirmed by another sample; [ ] = another dose, or the depositor's remark. The list is not random: actives were taken first. Their share in the collection is about 2.9%.
SMILES,Pf gamet viab,Mcl1-Noxa inh,Bim-Mcl-1,Hck-Nef inh,14-3-3 Bad PPI,Mcl1-Bid inh
COc1cccc(C2C3=C(N=c4s/c(=C\c5ccc(OCC(=O)O)cc5)c(=O)n42)c2ccccc2CC3)c1 (centres undefined),.,71*,.,8,69,22
Cn1c(NC(=O)CC2CCCCC2)cc(=O)n(C)c1=O,.,21,.,36,-3,-40
CC(C)c1ccc(S(=O)(=O)N2CCN(CCC(=O)Nc3ccc(N(C)C)cc3)CC2)cc1,2,72*,0,1,-3,-33
CCOC(=O)Cc1csc(NC(=O)COc2ccc(C)cc2)n1,.,13,1,19,-14,-25
Cc1cccc(N/N=C(\C(N)=O)C2=NC(C)(C)Cc3ccccc32)c1,-4,11,1,65*,-5,-15
COc1ccc(C(c2nnnn2CC2CCCO2)N2CCN(c3ccccc3)CC2)cc1 (centres undefined),1,22,0,1,68,-12
CCOC(=O)C1(Cc2cccc(OC)c2)CCN(Cc2ccon2)CC1,15,-23,.,20,-4,-15
COCC(O)CSc1nc(C)[nH]c1[N+](=O)[O-] (centres undefined),.,26,0,-4,-11,87*
COc1cccc(/C=N/n2c(N)c(S(=O)(=O)c3cccs3)c3nc4ccccc4nc32)c1,34,-31,6,2,13,12
COc1cc(/C=C2\SC(=O)N(CC(=O)Nc3cccc(C)c3)C2=O)cc([N+](=O)[O-])c1O,15,59*,-1,32,2,-18
Cc1c(NC(=O)OCCNC(=O)Nc2ccccc2)sc(=S)n1C,.,-8,1,0,-5,-14
CN1CCN(C2=C(Cl)C(=O)C(c3cnc(N4CCCCC4)s3)=C(Cl)C2=O)CC1,.,98*,32,-1,83*[fluorescence artefact?],79*
CCC(=O)Nc1cc(-c2cc3ccccc3oc2=O)ccc1OC,.,-10,0,5,-10,-30
CCOc1ccc(C(C)=O)cc1COC(=O)c1cccnc1SC,.,9,0,24,0,-3
COc1ccccc1C(=O)N1CCN(C2CCN(Cc3ccccc3)CC2)CC1,9,32,-8,0,84*,48
Cc1ccc(Cl)cc1Nc1nc(-c2sc(NC(=O)c3ccccc3)nc2C)cs1,.,106*,-2,7,83*[fluorescence artefact?],100*
O=C(NCc1ccncc1)C(=O)NCC1OCCCN1S(=O)(=O)c1ccccc1 (centres undefined),4,4,-5,-6,-15,-22
N#C/C(=C(/O)COC(=O)c1ccc(Cl)c(S(=O)(=O)N2CCOCC2)c1)c1nc2ccccc2[nH]1,-8,52*,-1,5,4,-1
O=C(Nc1nc2ccccc2s1)c1ccccc1,-18,14,0,3,-12,-18
CCCCN=C1NN=C(c2cccc([N+](=O)[O-])c2)CS1,0,51*,3,24,-5,9
COc1cc(/C=N/NC(=O)C(=O)NCc2ccco2)ccc1O,.,25,0,1,-7,-33
C=CCC1(/C=N/O)CCOC(C)(C)C1 (centres undefined),-31,-24,.,22,2,98*
CC(C)CCOc1ccc(/C=C2\CCn3c2nc2cc(C(=O)O)ccc2c3=O)cc1,10,78*,0,1,41,-22
Cc1[nH]c2ccccc2c1C(c1ccccn1)N1CCC(C(N)=O)CC1 (centres undefined),.,57*,-1,2,4,17
CCOC(=O)c1sc2ncn(/N=C/c3ccc(O)c(OC)c3)c(=O)c2c1C,8,53*,0,25,13,15
SMILES,Pf gamet viab,Mcl1-Noxa inh,Bim-Mcl-1,Hck-Nef inh,14-3-3 Bad PPI,Mcl1-Bid inh
CC(C)CNC(=O)COC(=O)c1cccc(S(=O)(=O)NCC(F)(F)F)c1,2,22,.,6,6,-28
CCC(C)NS(=O)(=O)c1ccc(N)cc1 (centres undefined),10,16,-6,-16,4,8
NC(=O)CSCc1cccc(Br)c1,7,9,-2,-2,5,-8
CC(C)(C)c1ccc(C(=O)N2CCN(Cc3ccccc3)CC2)cc1,0,.,.,.,.,.
COc1ccc(N/N=C(\C=N\O)C(=O)c2ccc(OC)cc2)cc1,9,-13,-9,-1,2,-44
O=C(CSc1nnc(-c2cccnc2)n1C1CCCCC1)NC1CCCC1,.,56*,-3,0,-7,-26
CCOC(=O)CSc1cc(C(F)(F)F)nc(-c2ccccn2)n1,11,-16,0,-2,-4,7
COc1ccccc1C1C2=C(N=c3s/c(=C/c4cccc(OCC(=O)O)c4)c(=O)n31)c1ccccc1CC2 (centres undefined),18,107*,-3,22,-4,82*
O=C(NC1CCCC1)c1ccc2nc(-c3ccco3)c(-c3ccco3)nc2c1,.,101*,4,12,-6,29
O=C(Nc1ccc(Cl)cc1Cl)c1ccc(-c2ccccc2)cc1,-11,70*,-3,-6,-6,4
CCOC(=O)CSc1nn(C)c(=S)s1,.,-7,1,20,49,57*
O=C(NCc1cccnc1)c1ccccc1NS(=O)(=O)c1ccc(F)cc1F,2,23,.,19,3,-11
COc1ccc(NC(=O)C2CCN(S(=O)(=O)c3ccc(OC)c(OC)c3)CC2)c(OC)c1,-99,5,-10,1,-4,-12
Cc1cc(=O)oc2cc(OCC(=O)N/N=C/c3ccccc3[N+](=O)[O-])ccc12,.,50,1,16,64,63*
COc1cc(/C=N/Nc2nnc3c(n2)[nH]c2ccccc23)ccc1O,-5,94*,0,2,83*[fluorescence artefact?],90*
CCOc1ccc(CCNC(=O)CCC(=O)Nc2ccc3nc(N4CCN(C)CC4)cc(C)c3c2)cc1OCC,15,9,0,-22,91*,-38
CCn1nc(C(=O)OCC(=O)Nc2nc(-c3ccc(OC)cc3)cs2)c2ccccc2c1=O,3,32,-2,4,13,-5
COC(=O)C1=C[C@@H](C(=O)OC)[C@@H]2C3=C(C(=O)[C@]2(C)NC(=O)c2ccccc2)[C@H](C)n2c(=O)n(-c4ccccc4)c(=O)n2[C@@H]3C1,-5,.,.,.,.,.
COc1ccc([C@H]2CC(=O)c3c(O)cc(O)cc3O2)cc1O,-6,-3,.,21,0,-4
CN(C(=O)CSc1nnc(Nc2ccccc2)s1)c1c(N)n(Cc2ccccc2)c(=O)[nH]c1=O,-5,53*,8,3,-4,-18
CN1CCN(C(=O)CSc2nc(-c3cccs3)ccc2C#N)CC1,-6,56*,-1,1,1,-9
